Where “and” joins values, the source holds several entries; their conditions need not be identical. Equal entries are not always repeated. Results filed as inconclusive are left out. The source holds several records for some structures; these can differ, active in one and inactive in another. Calls of active or inactive are those of the source. The calls were made as follows, unless noted: active = hit-call score of the fitted dose curve at least 0.9, where 1 is the maximum; inconclusive = response in the unintended direction; inactive = score below 0.9.
Key:
[1] = molecular target: Oxysterols receptor LXR-alpha (Homo sapiens) (UniProt Q13133); assay: ATG_LXRa_TRANS: Attagene TRANS-FACTORIAL HepG2 Assay for human Liver X Receptor alpha (LXRa) (AID 2282980); conditions: HepG2 Attagene TRANS reporter, LXRa transactivation
Chain of Oxysterols receptor LXR-alpha (Homo sapiens) (Q13133 whole entry, looked up, the tested form may be a part): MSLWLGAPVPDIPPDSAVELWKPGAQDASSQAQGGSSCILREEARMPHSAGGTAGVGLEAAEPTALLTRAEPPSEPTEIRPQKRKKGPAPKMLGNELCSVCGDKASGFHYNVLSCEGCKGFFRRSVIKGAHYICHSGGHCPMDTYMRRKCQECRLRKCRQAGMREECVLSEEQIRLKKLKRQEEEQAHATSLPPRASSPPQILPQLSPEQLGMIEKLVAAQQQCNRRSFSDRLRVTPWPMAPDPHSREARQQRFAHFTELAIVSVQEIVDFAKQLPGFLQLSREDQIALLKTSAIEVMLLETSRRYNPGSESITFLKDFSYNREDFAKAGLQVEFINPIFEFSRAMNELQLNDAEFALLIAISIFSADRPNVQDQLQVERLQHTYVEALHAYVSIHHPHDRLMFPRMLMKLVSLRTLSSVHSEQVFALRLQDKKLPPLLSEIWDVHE
In short: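 In this multiplexed TRANS system, compounds act on HepG2 cells carrying GAL4-UAS reporter units and a receptor-GAL4 fusion for 24 h. Induced reporter RNA is amplified, fluorescently labelled and sized by capillary electrophoresis, with DMSO as baseline.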

[2] = molecular target: Oxysterols receptor LXR-beta (Homo sapiens) (UniProt P55055); assay: ATG_LXRb_TRANS: Attagene TRANS-FACTORIAL HepG2 Assay for human Liver X Receptor beta (LXRb) (AID 2282981); conditions: HepG2 Attagene TRANS GAL4-LXRb reporter, mRNA
Chain of Oxysterols receptor LXR-beta (Homo sapiens) (P55055 whole entry, looked up, the tested form may be a part): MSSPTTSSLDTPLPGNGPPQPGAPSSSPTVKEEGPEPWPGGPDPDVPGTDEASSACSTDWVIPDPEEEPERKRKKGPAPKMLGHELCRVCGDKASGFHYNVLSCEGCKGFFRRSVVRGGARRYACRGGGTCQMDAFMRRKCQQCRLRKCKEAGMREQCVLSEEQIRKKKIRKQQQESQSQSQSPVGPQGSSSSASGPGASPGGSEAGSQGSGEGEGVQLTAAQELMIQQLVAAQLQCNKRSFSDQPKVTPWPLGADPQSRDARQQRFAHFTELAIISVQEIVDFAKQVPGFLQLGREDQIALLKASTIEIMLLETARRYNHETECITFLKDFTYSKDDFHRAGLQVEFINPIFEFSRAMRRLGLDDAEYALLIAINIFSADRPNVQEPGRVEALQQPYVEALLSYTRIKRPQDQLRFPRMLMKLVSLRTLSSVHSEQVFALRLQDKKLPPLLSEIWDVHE
In short: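 Liver-derived HepG2 cells transfected with Gal4-responsive reporters were dosed for 24 h. Activation was scored as rise in reporter mRNA, by RT-PCR and capillary electrophoresis, above DMSO baseline.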

[3] = molecular target: Hepatocyte nuclear factor 4-alpha (Homo sapiens) (UniProt P41235); assay: ATG_HNF4a_TRANS: Attagene TRANS-FACTORIAL HepG2 Assay for human Hepatocyte Nuclear Factor 4 alpha (HNF4a) (AID 2282982); conditions: HepG2 HNF4a transactivation reporter, mRNA readout
Chain of Hepatocyte nuclear factor 4-alpha (Homo sapiens) (P41235 whole entry, looked up, the tested form may be a part): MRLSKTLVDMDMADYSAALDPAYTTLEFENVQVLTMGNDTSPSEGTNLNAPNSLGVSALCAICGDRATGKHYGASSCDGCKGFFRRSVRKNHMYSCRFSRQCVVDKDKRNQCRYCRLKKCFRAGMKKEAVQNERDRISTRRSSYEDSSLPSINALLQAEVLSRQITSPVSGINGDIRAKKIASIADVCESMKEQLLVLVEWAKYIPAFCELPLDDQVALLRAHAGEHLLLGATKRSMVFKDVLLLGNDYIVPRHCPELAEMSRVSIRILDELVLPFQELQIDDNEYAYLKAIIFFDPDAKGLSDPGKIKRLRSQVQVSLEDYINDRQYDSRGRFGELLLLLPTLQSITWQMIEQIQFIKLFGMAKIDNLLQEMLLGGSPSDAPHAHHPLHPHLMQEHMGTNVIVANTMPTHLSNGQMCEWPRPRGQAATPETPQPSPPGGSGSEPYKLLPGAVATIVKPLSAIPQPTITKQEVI
In short: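 Using HepG2 liver cells transfected with GAL4-UAS reporter units, chemical-induced mRNA increases were assessed after 24 hours. Fluorescent RT-PCR fragments were separated by capillary electrophoresis and compared with DMSO negative controls.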

[4] = ATG_M_32_TRANS: Attagene TRANS-FACTORIAL HepG2 Assay for M32 Transcription Factor (Internal Marker) (AID 2282984); conditions: HepG2 Attagene TRANS M32 internal marker reporter;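 also: transcript level of a background control reporter unit measured by RT-PCR and capillary electrophoresis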
In short: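 Fluorescence-detected mRNA induction, HepG2 liver cells, 24 h after dosing. Multiple GAL4-UAS reporter units introduced by transient transfection; background-control endpoint analysed for gain of signal against DMSO.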

[5] = molecular target: Nuclear receptor subfamily 4 group A member 2 (Homo sapiens) (UniProt P43354); assay: ATG_NURR1_TRANS: Attagene TRANS-FACTORIAL HepG2 Assay for human Nuclear Receptor Related Protein 1 (NURR1) (AID 2282985); conditions: HepG2 Attagene TRANS reporter, mRNA readout
Chain of Nuclear receptor subfamily 4 group A member 2 (Homo sapiens) (P43354 whole entry, looked up, the tested form may be a part): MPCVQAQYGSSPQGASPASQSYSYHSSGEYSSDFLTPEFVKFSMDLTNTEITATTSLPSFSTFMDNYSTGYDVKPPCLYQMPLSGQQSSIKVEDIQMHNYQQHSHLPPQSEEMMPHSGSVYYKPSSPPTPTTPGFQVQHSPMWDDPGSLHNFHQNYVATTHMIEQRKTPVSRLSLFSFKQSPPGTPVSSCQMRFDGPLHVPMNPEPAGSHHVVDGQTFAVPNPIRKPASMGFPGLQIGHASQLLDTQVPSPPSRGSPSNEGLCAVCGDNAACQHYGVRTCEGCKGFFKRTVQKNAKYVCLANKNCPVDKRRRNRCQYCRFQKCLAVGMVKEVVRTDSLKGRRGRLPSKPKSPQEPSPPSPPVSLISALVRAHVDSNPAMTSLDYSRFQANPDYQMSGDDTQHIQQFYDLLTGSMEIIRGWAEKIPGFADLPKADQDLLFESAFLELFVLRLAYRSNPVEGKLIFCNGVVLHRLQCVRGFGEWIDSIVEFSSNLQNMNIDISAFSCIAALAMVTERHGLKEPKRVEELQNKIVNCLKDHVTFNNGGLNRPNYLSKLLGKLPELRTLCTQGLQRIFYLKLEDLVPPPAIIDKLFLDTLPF
In short: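 Chimeric NR-Gal4 proteins were expressed in human HepG2 cells bearing GAL4-UAS reporter units, and induced reporter mRNA was quantified 24 h post-dosing by RT-PCR and capillary electrophoresis.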

[6] = molecular target: Transcriptional activator Myb (Homo sapiens) (UniProt P10242); assay: ATG_Myb_CIS: Attagene CIS-FACTORIAL HepG2 Assay for human Myeloblastosis (Myb) Proto-Oncogene Transcription Factor (AID 2282986; active = hit-call score of the fitted dose curve at least 0.9, where 1 is the maximum; inactive = score below 0.9); conditions: HepG2 Attagene CIS-FACTORIAL Myb reporter transcription; actives raise or lower the signal
Chain of Transcriptional activator Myb (Homo sapiens) (P10242 whole entry, looked up): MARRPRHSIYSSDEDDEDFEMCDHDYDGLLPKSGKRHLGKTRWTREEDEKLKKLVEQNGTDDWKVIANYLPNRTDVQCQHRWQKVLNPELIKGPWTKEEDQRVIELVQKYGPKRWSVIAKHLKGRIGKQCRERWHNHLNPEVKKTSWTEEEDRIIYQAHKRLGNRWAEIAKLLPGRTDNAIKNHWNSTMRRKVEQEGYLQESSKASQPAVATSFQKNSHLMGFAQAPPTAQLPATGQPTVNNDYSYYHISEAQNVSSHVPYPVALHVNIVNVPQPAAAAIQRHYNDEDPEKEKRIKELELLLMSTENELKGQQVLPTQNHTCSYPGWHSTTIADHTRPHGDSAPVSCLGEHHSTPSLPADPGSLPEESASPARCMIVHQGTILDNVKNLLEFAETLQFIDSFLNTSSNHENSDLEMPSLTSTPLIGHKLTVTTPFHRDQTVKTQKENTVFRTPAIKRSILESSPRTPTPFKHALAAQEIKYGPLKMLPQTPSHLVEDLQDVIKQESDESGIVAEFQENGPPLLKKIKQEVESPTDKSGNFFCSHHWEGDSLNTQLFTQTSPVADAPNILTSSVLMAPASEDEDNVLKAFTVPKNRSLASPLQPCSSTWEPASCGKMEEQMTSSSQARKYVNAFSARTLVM
In short: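 Fluorescence signals from capillary electrophoresis of RT-PCR-amplified reporter cDNA give the read-out. Cells: HepG2 transfected with multiple cis-regulated reporter units. Exposure lasts 24 hours; DMSO defines baseline for gain or loss of signal.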

[7] = molecular target: Nuclear respiratory factor 1 (Homo sapiens) (UniProt Q16656); assay: ATG_NRF1_CIS: Attagene CIS-FACTORIAL HepG2 Assay for human Nuclear Respiratory Factor 1 (NRF1) Orphan Gene (AID 2282987; active = hit-call score of the fitted dose curve at least 0.9, where 1 is the maximum; inactive = score below 0.9); conditions: HepG2 NRF1 cis-element reporter, Attagene multiplex; actives raise or lower the signal
Chain of Nuclear respiratory factor 1 (Homo sapiens) (Q16656 whole entry, looked up): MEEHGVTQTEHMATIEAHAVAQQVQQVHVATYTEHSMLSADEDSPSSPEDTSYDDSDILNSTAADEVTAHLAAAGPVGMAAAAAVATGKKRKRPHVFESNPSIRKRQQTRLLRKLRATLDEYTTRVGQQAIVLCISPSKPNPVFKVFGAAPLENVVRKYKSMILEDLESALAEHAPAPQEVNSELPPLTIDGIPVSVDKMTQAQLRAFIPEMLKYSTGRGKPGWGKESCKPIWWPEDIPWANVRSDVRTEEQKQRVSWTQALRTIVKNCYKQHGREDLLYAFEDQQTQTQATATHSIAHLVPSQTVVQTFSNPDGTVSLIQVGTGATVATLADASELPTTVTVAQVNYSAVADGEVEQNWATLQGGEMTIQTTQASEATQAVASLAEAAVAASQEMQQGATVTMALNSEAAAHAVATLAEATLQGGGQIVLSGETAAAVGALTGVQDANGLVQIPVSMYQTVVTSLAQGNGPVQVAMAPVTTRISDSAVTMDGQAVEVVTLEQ
In short: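 Transcriptional reporter readout, one component of a 52-endpoint multiplexed HepG2 panel. Exposure 24 h; mRNA detected via RT-PCR and fluorescent capillary electrophoresis; fitting in both directions against DMSO.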

[8] = molecular target: Bile acid receptor (Homo sapiens) (UniProt Q96RI1); assay: ATG_FXR_TRANS: Attagene TRANS-FACTORIAL HepG2 Assay for Farnesoid X Receptor (FXR) (AID 2282979); conditions: HepG2 Attagene TRANS FXR-GAL4 reporter transcription;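 also: hits raise reporter mRNA above DMSO so AC50 marks FXR activation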
Chain of Bile acid receptor (Homo sapiens) (Q96RI1 whole entry, looked up, the tested form may be a part): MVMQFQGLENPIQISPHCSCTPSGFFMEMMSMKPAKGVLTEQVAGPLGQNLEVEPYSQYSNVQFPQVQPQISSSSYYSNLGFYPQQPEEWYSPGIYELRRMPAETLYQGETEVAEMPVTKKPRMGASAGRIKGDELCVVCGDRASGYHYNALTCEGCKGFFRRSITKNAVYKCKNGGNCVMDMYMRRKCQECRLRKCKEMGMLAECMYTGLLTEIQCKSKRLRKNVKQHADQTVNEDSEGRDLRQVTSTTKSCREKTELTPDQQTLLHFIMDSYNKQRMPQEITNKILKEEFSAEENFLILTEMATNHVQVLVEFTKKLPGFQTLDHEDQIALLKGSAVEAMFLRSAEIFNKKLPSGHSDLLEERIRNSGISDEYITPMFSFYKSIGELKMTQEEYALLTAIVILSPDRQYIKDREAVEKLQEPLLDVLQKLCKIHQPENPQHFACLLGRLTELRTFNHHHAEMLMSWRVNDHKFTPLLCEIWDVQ
In short: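 After 24 h chemical treatment of transfected HepG2 cells, GAL4-UAS reporter transcripts driven by an exogenous FXR-GAL4 fusion were measured by RT-PCR and capillary electrophoresis. Increases over DMSO were fitted.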

[9] = molecular target: Glucocorticoid receptor (Homo sapiens) (UniProt P04150); assay: ATG_GR_TRANS: Attagene TRANS-FACTORIAL HepG2 Assay for human Glucocorticoid Receptor (GR) (AID 2282978); conditions: HepG2 Attagene TRANS GR reporter, mRNA transcription;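 also: activators score as hits since higher reporter transcript over DMSO is fitted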
Chain of Glucocorticoid receptor (Homo sapiens) (P04150 whole entry, looked up, the tested form may be a part): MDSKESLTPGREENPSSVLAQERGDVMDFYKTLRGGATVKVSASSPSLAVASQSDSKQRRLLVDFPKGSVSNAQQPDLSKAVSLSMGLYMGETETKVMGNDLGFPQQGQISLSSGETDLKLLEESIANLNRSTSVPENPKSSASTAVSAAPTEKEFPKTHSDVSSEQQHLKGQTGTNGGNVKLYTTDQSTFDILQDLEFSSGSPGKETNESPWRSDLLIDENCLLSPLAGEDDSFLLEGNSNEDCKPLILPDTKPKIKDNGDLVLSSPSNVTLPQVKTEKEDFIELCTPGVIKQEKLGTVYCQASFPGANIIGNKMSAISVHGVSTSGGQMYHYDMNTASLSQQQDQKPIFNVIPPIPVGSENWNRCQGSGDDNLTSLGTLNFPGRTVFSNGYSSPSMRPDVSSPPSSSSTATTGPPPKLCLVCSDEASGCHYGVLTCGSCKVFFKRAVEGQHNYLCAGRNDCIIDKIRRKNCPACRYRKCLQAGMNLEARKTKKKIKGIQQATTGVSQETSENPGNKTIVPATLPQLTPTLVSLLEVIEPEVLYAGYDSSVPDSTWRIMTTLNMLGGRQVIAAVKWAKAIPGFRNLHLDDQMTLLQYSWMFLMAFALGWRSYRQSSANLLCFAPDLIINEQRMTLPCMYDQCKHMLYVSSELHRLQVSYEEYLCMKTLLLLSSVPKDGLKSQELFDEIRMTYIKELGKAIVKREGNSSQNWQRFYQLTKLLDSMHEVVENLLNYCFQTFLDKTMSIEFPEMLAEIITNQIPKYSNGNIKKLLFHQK
In short: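 Measurement of GAL4-UAS-driven reporter mRNA in human HepG2 liver cells 24 h post-dosing, using RT-PCR with fluorescent labelling and capillary electrophoresis; the transfected constructs report exogenous NR-GAL4 chimera activity, fitted upward against DMSO.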

[10] = ATG_M_06_TRANS: Attagene TRANS-FACTORIAL HepG2 Assay for M06 Transcription Factor (Internal Marker) (AID 2282983); conditions: HepG2 Attagene TRANS M06 internal marker reporter;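 also: reporter transcript level by RT-PCR then capillary electrophoresis fluorescence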
In short: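 Multi-reporter-transfected HepG2, 24 h treatment; reporter transcripts quantified via RT-PCR, primer-extension labelling and CE. DMSO-normalized gain-of-signal fit.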

Measured: AC50

CN(C)c1ccc(C(=O)c2ccc(N(C)C)cc2)cc1
inactive: [8] | [1] | [3] | [4] | [6] | [7]

O=C(Nc1ccccc1)c1ccccc1I
inactive: [9] | [10] | [4] | [6] | [7]

CC(C)(C)C(O)(CCc1ccc(Cl)cc1)Cn1cncn1 (centres undefined)
inactive: [9] | [10] | [4] | [6] | [7]

C[C@]12C=CC3=C4CCC(=O)C=C4CC[C@H]3[C@@H]1CC[C@@H]2O
not listed: [9]
inactive: all other assays above

ClC1=C(Cl)C2(Cl)C3C(Cl)C=CC3C1(Cl)C2(Cl)Cl (centres undefined)
inactive: [9] | [2] | [10] | [4] | [6] | [7]

CN(C)c1ccccc1
inactive: [9] | [10] | [6] | [7]

Cn1cc(-c2ccccc2)c(=O)c(-c2cccc(C(F)(F)F)c2)c1
inactive: [9] | [4] | [6]
active: [7] 100 µM

Oc1ccc2ccc3cccc4ccc1c2c34
inactive: [9] | [3] | [10] | [4] | [6] | [7]

Brc1ccc(Oc2ccccc2)cc1
inactive: [9] | [2] | [10] | [5] | [6] | [7]

CCNS(=O)(=O)C(F)(F)C(F)(F)C(F)(F)C(F)(F)C(F)(F)C(F)(F)C(F)(F)C(F)(F)F
inactive: [8] | [1] | [2] | [3] | [10] | [4] | [5] | [6] | [7]
active: [1] 42.3 µM and 39.2 µM | [6] 25.8 µM

CCCCCCCCn1sccc1=O
inactive: [8] | [3] | [10] | [4]
active: [6] 11.6 µM | [7] 16.5 µM

CN(C)C(=O)Nc1ccc(Cl)cc1
inactive: [8] | [2] | [10] | [4] | [6] | [7]

CCCCCOC(=O)c1ccccc1C(=O)OCCCCC
inactive: [9] | [10] | [4] | [5] | [6] | [7]

O=[N+]([O-])C(Br)(CO)CO
active: [2] 0.00914 µM | [7] 162 µM
not listed: [5] | [9]
inactive: all other assays above

ClCCOCCCl
inactive: [8] | [2] | [4] | [5] | [6] | [7]

[As]#[In]
inactive: [9] | [3] | [10] | [5] | [6] | [7]

c1ccc(C2CO2)cc1 (centres undefined)
inactive: [9] | [4] | [5] | [6] | [7]

Cc1ccc(N=C=O)cc1N=C=O
inactive: [10] | [6] | [7]

Cc1ccc(N)c(N)c1
inactive: [10] | [6] | [7]

OCCOCCO
inactive: [1] | [2] | [3] | [4] | [6] | [7]

COC(=O)c1ccccc1N
inactive: [1] | [6] | [7]

[O-][Cl+]O
not listed: [2] | [8] | [9]
inactive: all other assays above

Cc1ccc([N+](=O)[O-])cc1
inactive: [10] | [6] | [7]

CCC12COCN1COC2
inactive: [1] | [2] | [3] | [6] | [7]

O=C1CCCO1
inactive: [2] | [3] | [10] | [6] | [7]

ClC1=C(Cl)[C@]2(Cl)[C@H]3[C@H]([C@@H]4C=C[C@H]3C4)[C@@]1(Cl)C2(Cl)Cl
inactive: [3] | [5] | [6] | [7]

CCCCC(CC)COC(=O)c1ccc(C(=O)OCC(CC)CCCC)c(C(=O)OCC(CC)CCCC)c1 (centres undefined)
inactive: [2] | [10] | [5] | [6] | [7]

CC(O)CCO (centres undefined)
not listed: [1] | [8] | [9]
inactive: all other assays above

OCCCBr
inactive: [2] | [3] | [10] | [5] | [6] | [7]

COc1cc(C=O)cc2c1[C@H](COC(N)=O)[C@]1(OC(C)=O)ON2C[C@H]2[C@@H]1N2C(C)=O
inactive: [1] | [3] | [10] | [4] | [7]
active: [6] 2.77 µM

CCN(CC)CCO
inactive: [2] | [10] | [5] | [6] | [7]

CC(C)(C)OOC(C)(C)CCC(C)(C)OOC(C)(C)C
inactive: [1] | [10] | [5] | [6] | [7]

Clc1ccc(Cl)c(Cl)c1
inactive: [2] | [3] | [10] | [5] | [6] | [7]

c1ccc2c(c1)-c1cccc3cccc-2c13
inactive: [10] | [6] | [7]
active: [5] 160 µM

COC(=O)Nc1nc2ccccc2[nH]1
not listed: [1] | [8] | [9]
inactive: all other assays above

CC(C)(C)OOC(=O)c1ccccc1
active: [6] 153 µM
inactive: [2] | [10] | [7]

CS(=O)(=O)NC(=O)c1cc(Oc2ccc(C(F)(F)F)cc2Cl)ccc1[N+](=O)[O-]
inactive: [4] | [6] | [7]

C[N+](C)(C)CC1CO1 (centres undefined)
inactive: [2] | [4] | [6] | [7]

C1=Cc2cccc3cccc1c23
not listed: [1] | [8] | [9]
inactive: all other assays above

CCOc1cccc(C2(N3CCN(c4ccccc4)CC3)CCC(C)CC2)c1 (centres undefined)
inactive: [10] | [6] | [7]

N#CC(Br)(Br)C(N)=O
inactive: [10] | [5] | [6] | [7]

Nc1cc(Cl)cc(C(=O)O)c1Cl
inactive: [3] | [10] | [6] | [7]

Cc1ccc(N)cc1
inactive: [4] | [5] | [6] | [7]

O=Cc1ccco1
inactive: [1] | [3] | [5] | [6] | [7]

CCN(CC)N=O
inactive: [1] | [10] | [6] | [7]

Source: PubChem BioAssay (EPA / NIEHS)
